Data from PubChem BioAssay (EPA / NIEHS).
The source made the active and inactive calls. How the source made its calls: active means hit-call score of the fitted dose curve at least 0.9, where 1 is the maximum; inactive means score below 0.9.

How the values were obtained:
Settings in all cases: mRNA level, 48 h; actives raise or lower the signal
[1] = read-out: Intercellular Adhesion Molecule 1 (ICAM1), ICAM1 (gene 3383); experiment: LTEA_HepaRG_ICAM1: Life Technologies and Expression Analysis (LTEA) Assay for Intercellular Adhesion Molecule 1 (ICAM1) using HepaRG (AID 2283507)
Outline: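 ICAM1 transcript levels measured by qRT-PCR, normalized to three housekeeping genes (ACTB, GAPDH, POLR2A), after 48 h chemical exposure of HepaRG cells. Duplicate eight-point half-log series from 100 uM in 0.5% DMSO; gain or loss fitted against vehicle.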

[2] = read-out: Insulin-like growth factor-binding protein 1 (IGFBP1), IGFBP1 (gene 3484); experiment: LTEA_HepaRG_IGFBP1: Life Technologies and Expression Analysis (LTEA) Assay for Insulin-like growth factor-binding protein 1 (IGFBP1) using HepaRG (AID 2283508)
Outline: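 Read-out is qRT-PCR transcript level normalized to three housekeeping genes, fitted in both directions against 0.5% DMSO. Differentiated HepaRG cells received eight half-log concentrations (top 100 uM) in duplicate for 48 h in serum-free induction medium.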

[3] = read-out: Interleukin 6 (IL6), IL6 (gene 3569); experiment: LTEA_HepaRG_IL6: Life Technologies and Expression Analysis (LTEA) Assay for Interleukin 6 (IL6) using HepaRG (AID 2283509)
Outline: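 Changes in IL6 mRNA, up or down relative to 0.5% DMSO controls, were derived from concentration-response curves in human HepaRG cells treated for 48 h at up to 100 uM, with ACTB, GAPDH and POLR2A as normalizers.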

[4] = read-out: Interleukin 6 Receptor (IL6R), IL6R (gene 3570); experiment: LTEA_HepaRG_IL6R: Life Technologies and Expression Analysis (LTEA) Assay for Interleukin 6 Receptor (IL6R) using HepaRG (AID 2283510)
Outline: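 HepaRG, 48 h exposure, 8-pt half-log series, top 100 uM, 0.5% DMSO vehicle, duplicates. Read-out: TaqMan qRT-PCR of IL6R transcript, housekeeping-gene normalized. Gain or loss fitted relative to DMSO baseline.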

[5] = read-out: Potassium channel subfamily K member 1 (KCNK1), KCNK1 (gene 3775); experiment: LTEA_HepaRG_KCNK1: Life Technologies and Expression Analysis (LTEA) Assay for Potassium channel subfamily K member 1 (KCNK1) using HepaRG (AID 2283511)
Outline: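 Human HepaRG cultures receive test chemicals for 48 h in 0.5% DMSO, top concentration 100 uM with half-log dilutions. Induction or suppression of KCNK1 mRNA relative to DMSO is derived by bidirectional fitting of qRT-PCR data.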

[6] = read-out: Keratin 19 (KRT19), KRT19 (gene 3880); experiment: LTEA_HepaRG_KRT19: Life Technologies and Expression Analysis (LTEA) Assay for Keratin 19 (KRT19) using HepaRG (AID 2283512)
Outline: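 KRT19 transcript measured by TaqMan qRT-PCR, referenced to three housekeeping genes, after HepaRG cells received test chemicals for 48 h. Eight half-log concentrations, top 100 uM, 0.5% DMSO vehicle; increases and decreases both fitted.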

[7] = read-out: JUN Transcription Factor, JUN (gene 3725); experiment: LTEA_HepaRG_JUN: Life Technologies and Expression Analysis (LTEA) Assay for JUN Transcription Factor using HepaRG (AID 2283513)
Outline: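 HepaRG, 48 h exposure, 8-pt half-log series top 100 uM, 0.5% DMSO, duplicate. JUN mRNA by qRT-PCR (Fluidigm), housekeeping-normalized (ACTB/GAPDH/POLR2A); bidirectional curve fit vs DMSO baseline.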

[8] = read-out: Lipase C (LIPC), LIPC (gene 3990); experiment: LTEA_HepaRG_LIPC: Life Technologies and Expression Analysis (LTEA) Assay for Lipase C (LIPC) using HepaRG (AID 2283514)
Outline: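 In this multiplexed gene-expression screen, human HepaRG cultures received test chemicals for 48 h across eight concentrations with 100 uM highest, in duplicate. Values reflect LIPC mRNA induction or suppression versus DMSO vehicle, from normalized qRT-PCR.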

[9] = read-out: Lipoprotein lipase (LPL), LPL (gene 4023); experiment: LTEA_HepaRG_LPL: Life Technologies and Expression Analysis (LTEA) Assay for Lipoprotein lipase (LPL) using HepaRG (AID 2283515)
Outline: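 Concentration-response testing used half-log steps from 100 uM in 0.5% DMSO on human HepaRG cells, 48 h, duplicate wells. Phenobarbital 1 mM served as induction control; LPL mRNA was normalized to ACTB, GAPDH, POLR2A.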

[10] = read-out: MicroRNA 122 (MIR122), gene 406906; experiment: LTEA_HepaRG_MIR122: Life Technologies and Expression Analysis (LTEA) Assay for MicroRNA 122 (MIR122) using HepaRG (AID 2283516); further: the transcript read is the microRNA miR-122
Outline: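 qRT-PCR read-out (TaqMan, Fluidigm array), normalized to three housekeeping genes; HepaRG cells dosed 48 h at 8 concentrations up to 100 uM in 0.5% DMSO, duplicate; gain or loss fitted against DMSO baseline.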

[11] = read-out: matrix metalloproteinase-10 (MMP10), MMP10 (gene 4319); experiment: LTEA_HepaRG_MMP10: Life Technologies and Expression Analysis (LTEA) Assay for matrix metalloproteinase-10 (MMP10) using HepaRG (AID 2283517)
Outline: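 In differentiated HepaRG cultures kept in 0.5% DMSO, test chemicals act for 48 h over an eight-point range with a top dose of 100 uM. Expression is then quantified by TaqMan RT-PCR against ACTB, GAPDH and POLR2A.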

MYC, MYC (gene 4609) = experiment: LTEA_HepaRG_MYC: Life Technologies and Expression Analysis (LTEA) Assay for MYC using HepaRG (AID 2283518)
Outline: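 MYC transcript changes, up or down relative to 0.5% DMSO, from TaqMan qRT-PCR normalized to three housekeeping genes. Human HepaRG cultures received chemicals for 48 h at eight half-log concentrations up to 100 uM, in duplicate.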

[12] = read-out: matrix metalloproteinase-3 (MMP3), MMP3 (gene 4314); experiment: LTEA_HepaRG_MMP3: Life Technologies and Expression Analysis (LTEA) Assay for matrix metalloproteinase-3 (MMP3) using HepaRG (AID 2283519)
Outline: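 Human liver HepaRG cultures received chemicals (top concentration 100 uM, 0.5% DMSO) for 48 h in duplicate. MMP3 mRNA induction or loss was then assessed via TaqMan qRT-PCR with housekeeping-gene normalisation.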

[13] = read-out: Paternally Expressed 10 (PEG10), PEG10 (gene 23089); experiment: LTEA_HepaRG_PEG10: Life Technologies and Expression Analysis (LTEA) Assay for Paternally Expressed 10 (PEG10) using HepaRG (AID 2283520);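 on AC50: PEG10 transcript by qRT-PCR normalised to ACTB GAPDH and POLR2A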
Outline: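 qRT-PCR read-out: PEG10 mRNA normalised to three housekeeping genes, fitted bidirectionally against 0.5% DMSO vehicle. HepaRG cells received test chemicals for 48 h in serum-free induction medium, 8 points, top 100 uM, half-log steps.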

[14] = read-out: Protein phosphatase 2A (PPP2R4), PTPA (gene 5524); experiment: LTEA_HepaRG_PPP2R4: Life Technologies and Expression Analysis (LTEA) Assay for Protein phosphatase 2A (PPP2R4) using HepaRG (AID 2283522)
Outline: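 HepaRG, 48 h exposure, 8-pt half-log series from 100 uM, 0.5% DMSO vehicle, duplicates. Readout: PPP2R4 mRNA, Fluidigm qRT-PCR, housekeeping-normalized. Bidirectional curve fit vs DMSO baseline.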

[15] = read-out: Phosphatase and tensin (PTEN), PTEN (gene 5728); experiment: LTEA_HepaRG_PTEN: Life Technologies and Expression Analysis (LTEA) Assay for Phosphatase and tensin (PTEN) using HepaRG (AID 2283523)
Outline: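 Expression of PTEN is quantified in the human liver line HepaRG following two days of dosing (top concentration 100 uM, half-log dilutions, 0.5% DMSO). Values derive from bidirectional curve fitting relative to DMSO controls.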

[16] = read-out: solute carrier (SLC22A1), SLC22A1 (gene 6580); experiment: LTEA_HepaRG_SLC22A1: Life Technologies and Expression Analysis (LTEA) Assay for solute carrier (SLC22A1) using HepaRG (AID 2283524);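 on AC50: differentiated human HepaRG liver cells in serum-free induction medium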
Outline: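 Transcript induction or suppression of SLC22A1 in human HepaRG cultures is scored after 48 h chemical treatment, with DMSO (0.5%) as baseline for bidirectional fitting. Concentrations span eight half-log points topping at 100 uM.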

[17] = read-out: Pyruvate Dehydrogenase Kinase 4 (PDK4), PDK4 (gene 5166); experiment: LTEA_HepaRG_PDK4: Life Technologies and Expression Analysis (LTEA) Assay for Pyruvate Dehydrogenase Kinase 4 (PDK4) using HepaRG (AID 2283525)
Outline: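 Eight-point, half-log concentration series (max 100 uM, 0.5% DMSO) applied to differentiated HepaRG cells for 48 h in duplicate. Endpoint: PDK4 mRNA induction or repression by qRT-PCR against DMSO baseline.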

[18] = read-out: Nuclear factor NF-kappa-B p105 subunit (Homo sapiens) (UniProt P19838); experiment: LTEA_HepaRG_NFKB1: Life Technologies and Expression Analysis (LTEA) Assay for Nuclear Factor Kappa B Subunit 1 (NFKB1) using HepaRG (AID 2283521);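 further: differentiated human HepaRG liver cells in serum-free induction medium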
Outline: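 NFKB1 transcript was measured by TaqMan qRT-PCR on Fluidigm arrays, normalised to three housekeeping genes and fitted in both directions against 0.5% DMSO. HepaRG cells were dosed in duplicate for 48 h in serum-free induction medium, eight half-log steps from 100 uM.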

[19] = read-out: NAD(P)H dehydrogenase [quinone] 1 (NQO1), NQO1 (gene 1728); experiment: LTEA_HepaRG_NQO1: Life Technologies and Expression Analysis (LTEA) Assay for NAD(P)H dehydrogenase [quinone] 1 (NQO1) using HepaRG (AID 2283526)
Outline: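 qRT-PCR read-out (Fluidigm TaqMan), normalized to three housekeeping genes, after 48 h chemical exposure of HepaRG cells. Concentrations: eight points, top 100 uM, half-log steps, 0.5% DMSO vehicle. Gain or loss of signal fitted relative to DMSO.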

Measured: AC50

Sequence of Nuclear factor NF-kappa-B p105 subunit (Homo sapiens) (P19838 whole entry, looked up): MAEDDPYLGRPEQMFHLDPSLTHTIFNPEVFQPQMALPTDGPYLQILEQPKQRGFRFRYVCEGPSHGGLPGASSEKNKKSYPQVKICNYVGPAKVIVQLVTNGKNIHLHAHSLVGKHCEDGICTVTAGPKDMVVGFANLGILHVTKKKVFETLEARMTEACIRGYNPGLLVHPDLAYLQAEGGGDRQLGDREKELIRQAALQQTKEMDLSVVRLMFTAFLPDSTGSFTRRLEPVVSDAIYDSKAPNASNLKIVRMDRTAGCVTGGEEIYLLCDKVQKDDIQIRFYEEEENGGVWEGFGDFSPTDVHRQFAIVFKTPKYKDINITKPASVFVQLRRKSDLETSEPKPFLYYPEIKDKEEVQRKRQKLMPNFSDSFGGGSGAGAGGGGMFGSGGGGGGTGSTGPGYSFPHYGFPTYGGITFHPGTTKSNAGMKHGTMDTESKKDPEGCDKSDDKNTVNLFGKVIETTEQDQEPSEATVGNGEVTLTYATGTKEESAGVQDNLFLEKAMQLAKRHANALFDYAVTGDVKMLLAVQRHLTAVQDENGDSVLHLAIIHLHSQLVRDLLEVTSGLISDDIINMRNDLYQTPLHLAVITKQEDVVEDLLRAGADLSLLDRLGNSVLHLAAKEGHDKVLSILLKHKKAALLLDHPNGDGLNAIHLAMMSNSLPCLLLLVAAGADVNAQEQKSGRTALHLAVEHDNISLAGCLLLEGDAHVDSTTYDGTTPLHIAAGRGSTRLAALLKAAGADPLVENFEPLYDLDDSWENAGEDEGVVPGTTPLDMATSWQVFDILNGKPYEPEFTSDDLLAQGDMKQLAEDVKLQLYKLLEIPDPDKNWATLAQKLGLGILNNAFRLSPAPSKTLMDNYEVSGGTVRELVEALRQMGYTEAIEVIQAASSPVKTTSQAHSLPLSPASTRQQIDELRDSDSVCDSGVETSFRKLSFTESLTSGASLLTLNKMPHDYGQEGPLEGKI

O=NN(c1ccccc1)c1ccccc1
active: [12] 80.6 µM
not listed: [18] | [19]
inactive: all other assays above

Nn1cnnc1
not listed: [19]
inactive: all other assays above

Cc1cc2c3c(c1)C(c1ccccc1)=N[C@@H](NC(=O)c1ccncc1)C(=O)N3CC2
active: [7] 50 µM | [8] 34.9 µM | [9] 21.1 µM | [16] 50 µM | [17] 50 µM
not listed: [18]
inactive: all other assays above

CC(C)C(=O)OCC(C)(C)C(OC(=O)C(C)C)C(C)C (centres undefined)
not listed: [3] | [19]
inactive: all other assays above

C=CC(=O)NCNC(=O)C=C
active: [3] 50 µM | [16] 30.6 µM
not listed: [19]
inactive: all other assays above

CN(C)c1nc(=O)n(C2CCCCC2)c(=O)n1C
active: [1] 5.44 µM | [8] 12 µM
not listed: [18] | [19]
inactive: all other assays above

CCCCCCCCCC[N+](C)(C)CCCCCCCCCC
active: [1] 94.5 µM | [2] 81.6 µM | [3] 78.3 µM | [7] 90.5 µM | [9] 88.7 µM | [12] 94 µM | [13] 50 µM | [15] 83.2 µM | [16] 61.5 µM | [17] 82.5 µM
inactive: [4] | [6] | [8] | [10] | [11] | MYC, MYC (gene 4609) | [18] | [14]
